Whole data set: some 33,000 sequences, median “E-score (-0.5 to 0.5)” near -0.021, cut for the highest 2% near 0.32. The list comes from a sample in which the highest values are over-represented; it also holds similar and randomly drawn sequences.
Target: T1, Zap1 (UniProt P47043)
T1 sequence: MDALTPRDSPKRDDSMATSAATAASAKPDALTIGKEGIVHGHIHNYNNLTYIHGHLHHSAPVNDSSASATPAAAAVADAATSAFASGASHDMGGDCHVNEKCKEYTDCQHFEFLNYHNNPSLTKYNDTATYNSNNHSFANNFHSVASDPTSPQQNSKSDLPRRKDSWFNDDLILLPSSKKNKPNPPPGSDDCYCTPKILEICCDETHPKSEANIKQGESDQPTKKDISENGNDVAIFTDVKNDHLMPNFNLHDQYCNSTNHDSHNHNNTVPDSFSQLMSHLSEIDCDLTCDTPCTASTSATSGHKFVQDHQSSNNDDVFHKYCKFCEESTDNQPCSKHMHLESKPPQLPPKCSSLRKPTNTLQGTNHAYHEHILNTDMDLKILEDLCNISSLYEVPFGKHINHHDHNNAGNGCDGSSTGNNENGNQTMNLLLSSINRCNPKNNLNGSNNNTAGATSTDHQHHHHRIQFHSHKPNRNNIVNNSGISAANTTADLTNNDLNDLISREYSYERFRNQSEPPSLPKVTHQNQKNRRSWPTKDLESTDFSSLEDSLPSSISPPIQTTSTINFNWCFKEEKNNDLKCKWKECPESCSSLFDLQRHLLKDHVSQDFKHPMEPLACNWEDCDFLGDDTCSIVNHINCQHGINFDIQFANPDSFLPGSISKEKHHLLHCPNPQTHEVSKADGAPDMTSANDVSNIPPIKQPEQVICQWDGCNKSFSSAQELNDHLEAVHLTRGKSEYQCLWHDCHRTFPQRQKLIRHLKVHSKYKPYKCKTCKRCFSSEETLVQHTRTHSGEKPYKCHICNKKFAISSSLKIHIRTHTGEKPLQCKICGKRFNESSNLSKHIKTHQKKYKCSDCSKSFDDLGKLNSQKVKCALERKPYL
Test: PBM E-score (8-mer binding enrichment) (E-score (-0.5 to 0.5)); higher = stronger / more preferred TF binding
Details: protein concentration: 200 nM; construct: GST-full length
Description: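 Universal 'all 10-mer' protein binding microarrays (Agilent AMADID 015681) probed with GST-tagged S. cerevisiae TFs (full-length or DBD) made by in vitro transcription/translation (PURExpress), about 100-200 nM. Bound TF was detected with fluorescent anti-GST. Each ungapped 8-mer (which stands for itself and its reverse complement) is scored by the PBM enrichment score (E-score), a modified Wilcoxon-Mann-Whitney statistic from -0.5 to +0.5, computed with the Universal PBM Analysis Suite. Scale: above 0.35 generally sequence-specific binding.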

Sequence	PBM E-score
AAGGTCAT	0.444
GAGTTCGA	0.0349
AGGCCCAA	-0.0071
ACCCCCTG	-0.07
AGGTCACA	0.359
CACCCACC	0.194
CCTTCACA	0.0885
ACCCACAC	0.225
GTTATAAA	0.279
GGATACCA	0.17
CAAGGTGA	0.216
CGTACTTC	-0.125
AAACCTAA	0.159
ATTGGCGG	-0.0834
AAAACCCC	0.276
GAAGCAAC	0.106
AAGGTCGA	0.176
ATTACCTA	0.216
CATCAGGA	0.0932
GGCTCAGA	-0.101
ACTTCAAA	-0.13
CACCGGTA	0.188
CGGTTTAA	0.0515
ACTACCCC	0.215
GCGTGACC	0.326

Sequence	PBM E-score
GTTAACTA	0.263
CCATTGAA	0.174
ATCCTCTA	-0.118
CTTGGCGC	0.0977
CAGTAGGA	-0.247
ACATACCC	0.347
AACATGCG	-0.0232
AGGGTGAG	-0.118
CACCCTAC	0.328
TGAACCCA	0.242
AGTTGTAC	0.146
ATGACCCG	0.269
CGTCTCTA	-0.19
ACAAAAAT	0.234
AAGGGTGC	0.134
AAGGTACA	0.223
AGGTCAAC	0.118
AACCCTGA	0.461
ACCCAAAG	0.271
CTAACCCA	0.326
AATTAATA	0.332
AGTGCACG	-0.151
ACGGTTAC	0.411
TAACCGAA	0.319
AGAGTTAA	-0.086

Sequence	PBM E-score
ACTAAATG	-0.036
AACCTTTG	0.377
GTGGTTTA	0.213
AGAGAAAC	-0.0339
AGCGGTTA	0.405
CGGATTCC	-0.0353
CAGCGCAG	-0.221
CTCACATC	-0.0546
CGCGTCGC	-0.204
ACTTTAGA	0.0114
ATCCTTTA	0.092
AGCAAGCG	-0.192
GCGGTCAC	0.313
GCCCAAAA	0.179
TCCTTAAA	0.15
CAACTGTC	-0.0568
AAATAACG	0.042
ACTACCTA	0.161
CCGGGTCA	0.316
AATTCACC	0.0819
AGTTAAGA	0.00562
CCAACCAC	0.256
GCCCAACC	-0.0373
GCCCTGTA	-0.0104
ACCCGAAG	0.197

Sequence	PBM E-score
AACCCCGT	0.277
CCCCAGGG	0.319
CTAGGTTA	0.42
AAGGTCGT	0.334
ATGGTAAA	0.0888
TCACCAGA	0.015
ACAGATCA	0.0477
CAGGGGTA	0.286
CCAGGCCG	-0.0809
GGTAACTA	0.313
CAGGGTAA	0.354
ACCAGGGG	-0.0398
ACTTAACC	0.287
CGGTGACC	0.327
ACGTTGAG	-0.0801
ATGGGGGG	-0.045
GTTGAACA	-0.15
ACCCTTAA	0.443
AAACCTAC	0.194
GGAACCAC	0.0961
AACGGTTC	0.107
ATATCTGG	-0.138
AAACCACA	0.184
ACCCTGTC	0.193
ATGTCGCG	0.0309

Sequence	PBM E-score
CGGTGACG	0.0241
CACAGAGA	-0.0512
CTCAACCC	0.201
AACTAACT	0.00107
ATATAACC	0.456
CTAGCGAA	-0.221
GCTGGTTA	0.329
ACATACCA	-0.0785
CACCTCTG	-0.0642
CGTTAGCC	-0.0813
ATGTTAAG	-0.0536
CTCGAAGA	0.0261
CCCCCTGC	-0.372
CGCTATCA	-0.078
GGTAACAA	0.38
ATAAACCA	0.121
CTGTTGCA	0.201
ACCTTTAT	0.352
ACCTGCCG	-0.0789
TACCGGTA	0.355
AGTTACTA	0.129
AAGGGTGG	0.19
GATCGTAC	-0.069
AGCTGAGC	-0.185
GGTTTGTA	0.119

Sequence	PBM E-score
TAGTGCCA	-0.18
AAGAACTC	0.0396
TAACCCGA	0.345
ACCTCTCT	0.0304
ACCCTCGA	0.143
GTACTGAC	0.0986
CGTTAAAC	0.21
TAGCCCTA	-0.0869
CAGCCAAG	-0.242
CTAGGGTA	0.411
AGCAACAG	-0.195
AGTTAACA	0.117
AAACCTTA	0.288
CATGGGAG	0.0124
AGTACCAC	0.208
CACCAGGA	0.0532
ATGCCACC	-0.11
CAACCCTA	0.442
GAAACCGC	0.15
CACCATGA	0.00417
CACCTTTC	0.0949
GACAGCCA	-0.146
CCTTAACA	0.116
ACCCTATC	0.276
AGGTTGGG	0.232

Sequence	PBM E-score
AACCTAAA	0.356
CGCTACGA	-0.0679
ACGGGTTA	0.408
CCGGTTAA	0.261
TACCACAA	0.359
CAAGTGTC	-0.0245
AACGGCGA	0.0503
ATCGTTCA	0.092
CTTGGTTA	0.334
AGGGTTTC	0.232
GCCCAGAA	-0.0621
CCGAGCAC	-0.0385
CAACCTTA	0.286
AAGTTATC	0.0532
CAGGTACA	0.101
ACATAACT	0.149
GTACCCTA	0.413
CCCTAGGG	0.41
GCACCCTA	0.297
ACCATCGT	-0.0674
CCCCTCGA	0.169
AACAGATG	-0.00675
ATGACCCC	0.385
AGGTCGTG	0.353
CCTACCTC	0.125

Sequence	PBM E-score
AGAGGTCA	0.41
CCCTGCGG	0.292
TACCCCAA	0.363
AGACCGGG	0.0501
GAGTTATA	0.142
CCAGGGCA	-0.123
AGGTCGTA	0.189
CCCTAAGC	-0.159
GAGTAGGA	-0.289
CGGTAATA	0.219
CACCCTGA	0.162
CCCTTGAG	0.33
CCACCTGA	0.0282
CGCCCATC	-0.171
GACCACAA	0.185
CCACCCAA	-0.0177
GATACTCA	-0.029
AAGGGTGT	0.316
GAAGCATC	-0.258
ATGGATTG	-0.0434
AACCGGGT	0.319
CGACGAAC	-0.0937
CGGGTTAA	0.356
CTAGTTAA	0.144
AACCTTGC	0.305

Sequence	PBM E-score
CGAGAGGA	-0.0403
CCTTTAAC	0.352
AGGGTTGA	0.271
TAAAGGGA	0.145
CTGGTACC	0.286
TGACACCA	-0.0107
AACCTTGT	0.229
CAAGGAGC	-0.24
GTCCCTTA	0.0953
CACTCTGG	-0.151
TAAGGGTA	0.433
CCCTTTAA	0.286
AGGATCTG	-0.242
ACATAACG	0.0512
GCTTTGCC	-0.379
CTCTGCAG	-0.126
AAAACCCT	0.362
CCTAGCGC	-0.0463
AGCCCAAC	-0.0986
